PubChem BioAssay AID1468 (National Center for Advancing Translational Sciences (NCATS), 2008)
In all, about 280,000 compounds went through this assay and about 1,100 (0.39%) were called active. Not shown: some 7% with an inconclusive outcome. This is one part of a sample in which actives are shown more often than they occur. Unmarked numbers belong to inactive results. Calls come from the whole dose curve; as a rule, active = well fitted inhibition curve with a large enough effect; inconclusive = small, poorly fitted or top-dose-only effect, or effect the other way; inactive = flat fitted curve, though single readings scatter.

The compounds below were run against Microtubule-associated protein tau (Homo sapiens) (UniProt P10636) (assay: qHTS for Inhibitors of Tau Fibril Formation, Fluorescence Polarization). Conditions: K18 P301L tau heparin fibrillization, Alexa594 FP, 6 h; series mostly up to 57.7 µM; activity, negative = inhibition: at the top concentration.
Description: NIH Molecular Libraries Probe Production Network [MLPCN]
NIH Chemical Genomics Center [NCGC]
Assay Provider: Carlo Ballatore, University of Pennsylvania
The microtubule-associated protein tau is an abundant protein in the axons of neurons that stabilizes microtubules. With its ability to modulate microtubule dynamics, tau contributes directly or indirectly, to key structural and regulatory cellular functions. Particularly important is the influence tau exerts on axonal transport, which allows signaling molecules, trophic factors and other essential cellular constituents to travel along the axons. Under pathological conditions, tau becomes sequestered into insoluble aggregates called neurofibrillary tangles. This phenomenon is believed to have pathological consequences by promoting axonal transport deficits that ultimately lead to synaptic dysfunction and neuronal loss. To identify inhibitors of tau aggregation, a heparin-induced tau fibril formation assay was used that employed a recombinantly expressed fragment of tau, K18 (Q242-E372), bearing a P301L mutation (Gustke et al. 1994; Hong et al. 1998).
Gustke, N., B. Trinczek, et al. (1994). "Domains of tau protein and interactions with microtubules." Biochemistry 33(32): 9511-22.
Hong, M., V. Zhukareva, et al. (1998).
Li, W. and V. M. Lee (2006). "Characterization of two VQIXXK motifs for tau fibrillization in vitro." Biochemistry 45(51): 15692-701.
von Bergen, M., S. Barghorn, et al. (2001). "Mutations of tau protein in frontotemporal dementia promote aggregation of paired helical filaments by enhancing local beta-structure." J Biol Chem 276(51): 48165-74.
NCGC Assay Protocol Summary:
For screening, 2 uL/well human K18 P301L (15 uM unlabeled and 0.24 uM Alexa 594-labeled tau final concentrations) in reagent buffer (100 mM sodium acetate pH 7) was dispensed into black solid 1536-well plates (Grenier) using a solenoid-based dispenser. Following transfer of 23 nL compound or DMSO vehicle by a pin tool, 2 uL/well heparin (20 uM final concentration) in reagent buffer was added and the plate centrifuged 15 s at 1000 RPM. Plates were incubated 6 hr at 37 C and then 1 uL/well ThT (30 uM final concentration) was added. After a 1 hr ambient incubation, the plates were read by an Envision (Perkin Elmer) to monitor Alexa 594 FP (555 nm excitation and 632 nm emission).
Keywords: NIH Roadmap, MLPCN, MLI, MLSMR, NCGC, qHTS, tau, tauopathies, Alzheimer's disease, fibril, neurodegeneration, aggregation
% is set by controls: 0 for no effect and ±100 for the full control effect; potency is the fitted concentration of half-maximal effect.
Note: nearly all actives have a fitted effect of over 55% in size.

Chain of Microtubule-associated protein tau (Homo sapiens) (P10636 561-689 P618L limits assumed): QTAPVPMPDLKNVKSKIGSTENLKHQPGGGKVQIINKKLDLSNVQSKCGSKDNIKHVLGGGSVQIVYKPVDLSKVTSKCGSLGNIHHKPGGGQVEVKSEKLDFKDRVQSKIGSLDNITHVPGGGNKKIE

Row | Compound | Potency | activity, negative = inhibition
1 | CCc1ccccc1NC(=O)N1CCN(C(=O)c2nsc3ccccc23)CC1 | – | -1.92%
2 | CCOc1ccccc1CNCc1c(C(=O)O)c(C)n(Cc2ccc(C)cc2)c1C | – | 4.65%
3 | COc1ccc(NC(=O)CSc2nc3ccccc3[nH]2)cc1 | – | -11%
4 | CC(C)(C)OC(=O)N1CCC(c2c(C(=O)Nc3ccc4c(c3)OCO4)cnn2-c2ccccc2)CC1 | – | 8.34%
5 | COc1ccc2[nH]cc(/C=C(/C#N)S(=O)(=O)c3ccccc3)c2c1 | 28.2 µM (active) | –
6 | Cc1ccc(NC(=O)Nc2sc3nc4n(c(=O)c3c2C)CCC(C)CC4)c(Cl)c1 (stereo unspecified) | – | 17.2%
7 | Cc1ccnc(SCC(N)=O)n1 | – | -0.201%
8 | COc1ccc(OC)c(-c2noc(N3CCN(c4cc(Cl)ccc4C)CC3)n2)c1 | – | 5.31%
9 | CC(C)C[C@H](NC(=O)Nc1cccc(C(F)(F)F)c1)C(=O)O | – | 2.26%
10 | COc1ccc(OC)c(NC(=O)Cn2c(=O)n(Cc3ccccc3)c(=O)c3ccccc32)c1 | – | -13%
11 | CCOC(=O)C1CCCN(C(=O)c2ccc(-n3ccc4ccccc43)s2)C1 (stereo unspecified) | – | 17.1%
12 | CCOC(=O)N1CCc2c(sc(NCc3cccc(F)c3)c2C(=O)Nc2ccccc2OCC)C1 | – | -0.601%
13 | COC(=O)c1sccc1S(=O)(=O)N(CC(=O)Nc1ccc(C)c(F)c1)c1ccc(C)c(C)c1 | – | -14.9%
14 | Cc1cccc(Nc2cc(C)nc(-n3nc(C)cc3C)n2)c1 | – | 6.4%
15 | Cc1cc(Nc2ccccc2)nc(N)n1 | – | 2.32%
16 | CCc1nc2cccnc2n1-c1ccc(CC(=O)Nc2c(C)cccc2C)cc1 | – | -3.28%
17 | Cc1ccc(S(=O)(=O)c2ccc(Oc3ccccc3)cc2)cc1 | – | -4.08%
18 | CC1=C/C(=N\OS(=O)(=O)c2ccccc2)C=CC1=O | 12.6 µM (active) | –
19 | Cc1ccccc1CNC(=O)c1cccc(NC(=O)c2nsc3ccccc23)c1 | – | -13.5%
20 | CCN(CC)CC(=O)c1c[nH]c2ccc(OC)cc12 | – | 16.4%
21 | O=C(c1cccnc1)N(c1cc2sc(=O)oc2c2ccccc12)S(=O)(=O)c1ccccc1 | 17.8 µM (active) | –
22 | COc1cccc(Nc2nc(N)c([N+](=O)[O-])c(NCc3ccco3)n2)c1 | 3.16 µM (active) | –
23 | Cc1ccc(NC(=O)Nc2cc(-c3ccccc3)nn2C)cc1Cl | 14.1 µM (active) | –
24 | CCOc1ccc(Nc2ncnc3scc(-c4ccc(OC)cc4)c23)cc1 | – | -6.54%
25 | COc1ccc(-c2cn3c(C)c(C(=O)Nc4cc(C)cc(C)c4)sc3n2)cc1 | – | 1.72%
26 | Cc1cc(C)c(NC(=O)CCc2c(C)nc3c(c(C)nn3C(C)(C)C)c2C)c(C)c1 | – | 2.3%

Row | Compound | Potency | activity, negative = inhibition
27 | CCNS(=O)(=O)c1ccc(NC(=O)Nc2cccc(C(F)(F)F)c2)cc1 | 25.1 µM (active) | –
28 | Cc1ccc2nc(N3CCN(c4cccc(Cl)c4)CC3)c3nnnn3c2c1 | – | 4.68%
29 | Oc1cc(O)c2c(c1)OC(c1ccc(O)c(O)c1)C(O)C2 (stereo unspecified) | 14.1 µM (active) | –
30 | Cc1ccc(OCCn2c(CNc3ccccc3C)nc3ccccc32)cc1 | – | -8.29%
31 | CCN1C(=O)c2ccccc2S(=O)c2ccc(C(=O)NCc3ccc(F)cc3)cc21 (stereo unspecified) | – | -1.93%
32 | CCc1nnc(NC(=O)CCCSc2nc3ccccc3[nH]2)s1 | – | -0.721%
33 | CCN(CC)c1ccc2oc(=O)c(C)nc2c1 | 12.6 µM (active) | –
34 | COc1ccc(OC)c(C2C3=C(N=c4s/c(=C\c5cccc(O)c5)c(=O)n42)c2ccccc2CC3)c1 (stereo unspecified) | 22.4 µM (active) | –
35 | COc1ccccc1CNC(=O)NCc1noc2ccc(C)cc12 | – | 1.34%
36 | COc1ccc(S(=O)(=O)NCc2cccn2Cc2cccc(C)c2)cc1Cl | – | -2.29%
37 | Brc1ccc2c(c1)NC(c1cccnc1)=NC(c1ccccc1)=N2 | – | 6.59%
38 | Cc1ccc(Cn2cc(CCC(=O)NCc3ccc(OC(C)C)cc3)c3ccccc32)cc1 | – | -5.98%
39 | O=C(Cn1c(=O)n(Cc2ccccc2)c(=O)c2sc3ccccc3c21)Nc1ccccc1F | 28.2 µM (active) | –
40 | CCOC(=O)c1ccc(NC2=CC(c3ccc(OCC)cc3)N(c3ccc(C(=O)OCC)cc3)C2=O)cc1 (stereo unspecified) | – | -12.9%
41 | Cc1cc(C)c(NC(=O)Cn2c(SCC(=O)NCc3ccccc3)nc3ccccc32)c(C)c1 | – | 2.13%
42 | Oc1c(C=Nc2cccc3nsnc23)ccc2ccccc12 | 3.98 µM (active) | –
43 | CCOC(=O)c1cccc(NS(=O)(=O)c2cc(-c3cnc(C)o3)ccc2OC)c1 | – | -6.24%
44 | COc1ccc(-c2cc(C(F)(F)F)n3nc(-c4ccccc4)cc3n2)cc1OC | – | -7.35%
45 | COc1ccc(Cn2c(=O)c3oc4ccccc4c3n(CC(=O)Nc3ccc(F)cc3F)c2=O)cc1 | – | -17.2%
46 | COc1ccc(-c2csc(-c3c(N)c(C(=O)c4ccc(OC)c(OC)c4)n4ccccc34)n2)cc1 | – | 12.3%
47 | c1ccc2c(Nc3ccncc3)nc(-c3ccc4c(c3)OCO4)nc2c1 | 10 µM (active) | –
48 | COc1ccc(Cl)cc1NC(=O)C(C)Sc1nc2c(c(=O)[nH]1)CCCC2 (stereo unspecified) | – | -9.47%
49 | FC(F)(F)c1cc(Nc2nc3ccccc3c3nncn23)ccc1Cl | 10 µM (active) | –
50 | COc1ccccc1/C=C/c1nc(C#N)c(NC(C)c2ccccc2)o1 (stereo unspecified) | – | 9.42%
51 | CCc1cccc(NC(=O)CSc2nccn2C)c1 | – | -0.623%
